# TDP1 inh: inhibitors of human tyrosyl-DNA phosphodiesterase TDP1 | recombinant TDP1, AlphaScreen DNA substrate cleavage | actives 0.28% (n = 350,000) | Potency, µM (highest dose often 130 µM), without a hit: top-dose activity change, negative = inhibition, actives largely listed as inhibitors; note: potency is the fitted concentration of half-maximal effect; nearly all actives have a fitted effect of over 40% in size
# Target sequence (Q9NUW8 whole entry, looked up): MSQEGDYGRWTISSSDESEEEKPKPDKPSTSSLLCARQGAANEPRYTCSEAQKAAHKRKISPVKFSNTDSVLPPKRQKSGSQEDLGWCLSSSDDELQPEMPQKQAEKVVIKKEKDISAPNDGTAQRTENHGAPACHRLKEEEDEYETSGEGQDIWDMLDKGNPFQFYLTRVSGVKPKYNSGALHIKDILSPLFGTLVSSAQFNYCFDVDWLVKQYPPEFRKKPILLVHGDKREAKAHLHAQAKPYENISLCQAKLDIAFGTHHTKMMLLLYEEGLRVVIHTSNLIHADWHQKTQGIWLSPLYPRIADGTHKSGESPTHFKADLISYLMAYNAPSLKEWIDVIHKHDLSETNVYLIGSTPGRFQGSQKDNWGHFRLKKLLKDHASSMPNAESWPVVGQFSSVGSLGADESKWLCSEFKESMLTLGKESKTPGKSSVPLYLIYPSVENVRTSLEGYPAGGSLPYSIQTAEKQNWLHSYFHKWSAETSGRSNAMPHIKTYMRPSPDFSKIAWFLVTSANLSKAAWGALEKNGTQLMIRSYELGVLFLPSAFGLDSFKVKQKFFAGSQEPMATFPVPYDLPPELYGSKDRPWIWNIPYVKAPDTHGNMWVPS
#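 Steps: enzyme plus compound, 15 min RT; add biotin/phosphotyrosine-FITC oligonucleotide (15 nM final), react 5 min; add donor/acceptor beads (10 ug/ml final), 10 min; read AlphaScreen. Tdp1 at 1 nM final.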
# DT40 TDP1 CPT: growth inhibition of DT40 Tdp1-/-;hTDP1 cells with camptothecin (screen for TDP1 inhibitors) | Potency, µM (doses to about 46.2 µM), for inactives: at the top dose activity change, negative = growth inhibition, most hits filed as inhibitors | actives 12% (n = 420,000) | AID 686979 | chicken DT40 Tdp1-/-;hTDP1 cells + 20 nM CPT, ATP luminescence, 48 h; note: potency is the fitted concentration of half-maximal effect; nearly all actives have a fitted effect of over 55% in size
#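 Cell growth measured by CellTiter-Glo luminescence after a minimum 48 h, 37 C compound exposure with 20 nM CPT in Tdp1-knockout DT40 cells stably expressing hTDP1, seeded 400/well; qHTS titration format.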
# Giardia killer: kills Giardia lamblia | actives 0.15% (n = 340,000) | Giardia lamblia trophozoite viability | activity change, % at 7.66 µM, hits read low | AID 540267; in the data active = activity change below about -80%; inconclusive = between about -30% and that limit;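 note: parasites exposed to compound for two days anaerobically before the ATP read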
#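 ATP-content bioluminescence gauges trophozoite survival. Cells (100/well) receive compound and incubate anaerobically for 48 hrs at 37 deg C; detection reagent follows for 15-30 min at room temperature.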
# ELG1 repair inh: ELG1-dependent DNA repair inhibition; HEK293T ELG1-luciferase reporter, luminescence, 16 h; DNA damage induced by 5-fluorouridine; Potency, µM (series often up to 46.1 µM), for the others: at the top dose activity change, negative = inhibition, hits mostly inhibitors; actives 2.3% (n = 330,000); note: potency is the fitted concentration of half-maximal effect; nearly all actives have a fitted effect of over 55% in size
#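 Quantitative HTS, concentration-response format. 2,000 cells/well co-treated with 5-fluorouridine and compound, 16 hr in 5% CO2 at 37 °C; ONE-Glo luminescence read after 30 min.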
# IL-1B inflam inh: inhibitors of inflammasome signaling (IL-1 beta secretion); activity change, % at 57.5 µM; THP-1 LPS/ATP IL-1B secretion, AlphaLISA, 16 h; stronger effect = lower value; actives 4.7% (n = 360,000); in the data active = activity change below about -50%; inconclusive = mostly about -30% to -49%
#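 THP-1 cells pretreated 1 hr with compounds (up to 57.5 uM final), then stimulated with LPS (250 ng/mL final) plus ATP (1.25 mM final); secreted IL-1B measured by AlphaLISA after 16 hr, decreased signal indicating inhibition.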
# TDP1 cell noCPT: qHTS for Inhibitors of human tyrosyl-DNA phosphodiesterase 1 (TDP1): qHTS in cells in absence of CPT; DT40 Tdp1-/- hTDP1 cells, no CPT, ATP luminescence, 48 h; Potency, µM (doses to about 46.2 µM), for inactives: top-dose activity change, negative = growth inhibition, usual class: inhibitors; actives 15% (n = 420,000); AID 686978, 2013; note: potency is the fitted concentration of half-maximal effect; nearly all actives have a fitted effect of over 55% in size
#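 Chicken DT40 Tdp1-/- cells stably complemented with human TDP1 were seeded at 400 cells/well with DMSO in place of 20 nM camptothecin. After compound pinning, cells grew at least 48 hr at 37 °C; viability read by CellTiter-Glo luminescence.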
# * marks the source's active call; other numbers are inactive results; ? = inconclusive; nt = not tested or not shown; [ ] = another dose, or the depositor's remark. Rows were chosen to be rich in hits. Some 19% of all compounds tested hit in one or more screens of this group. Unless noted, calls come from the whole dose curve; as a rule, active = well fitted curve in the direction sought with a large enough effect; inconclusive = small, poorly fitted or top-dose-only effect, or another doubt; inactive = no such curve, though single readings can be large; an effect the other way counts as inactive or inconclusive. % is set by controls: 0 for no effect and ±100 for the full control effect.
SMILES,TDP1 inh,DT40 TDP1 CPT,Giardia killer,ELG1 repair inh,IL-1B inflam inh,TDP1 cell noCPT
Nc1ccc(Sc2ccc([N+](=O)[O-])cc2)cc1,4.9%,?,1.2,6.1%,-69.6*,?
N#Cc1c(N)n(C2OC(CO)C(O)C2O)c2ncnc(N)c12 (centres undefined),nt,0.0164µM*,1.9,nt,-101.8*,0.0206µM*
O=C(c1nc2nc(-c3cccs3)cc(C(F)(F)F)n2n1)N1CCN(Cc2ccccc2)CC1,1.1%,?,5.0,-29.9%,-18.5,?
C/C(=N/NC(=O)CNC(=O)c1ccc2c(c1)OCO2)c1ccc2c(c1)CCCC2,3.5%,8.2%,32.3,11.9%,-50.2*,-19.1%
Cn1c(O)c(C2=c3ccccc3=NC2=O)sc1=Nc1ccc(Cl)cc1,2.6%,23.1µM*,3.1,-19.9%,16.3,?
NCCC[C@@H](N)C(=O)O,0.0%,-22.0%,nt,nt,nt,-10.8%
NC(Cc1ccc(Cl)cc1)C(=O)O (centres undefined),6.9%[56.1 µM],11.5%,nt,nt,nt,2.4%
CCc1cc2c(cc3c(=O)n(CC(=O)N4CCN(c5cccc(C)c5C)CC4)nc(CC)n32)s1,0.0%,0.2%,nt,nt,nt,-24.1%
N#Cc1ccccc1S(=O)(=O)NC(=O)[C@H]1O[C@@H](n2cnc3c(N)ncnc32)[C@H](O)[C@@H]1O,nt,?,nt,nt,0.0,13µM*
O=C(COc1ccc(Br)cc1Br)NC1CCCC1,0.0%,4.11µM*,51.5,?,-22.0,?
CC(C)(C)C(=O)Nc1ccc(-c2nc3ccccc3s2)cc1,-2.6%,?,nt,nt,nt,?
COc1cc(OC)cc(C(=O)N2CCC(c3ccncc3)CC2)c1,0.5%,-17.9%,nt,nt,nt,-12.1%
O=S(=O)(Cc1noc(-c2ccc(Cl)cc2)n1)Cc1ccco1,2.9%,?,?,?,-13.8,-16.4%
CN(C)CCN(C(=O)c1ccc2c(c1)OCCO2)c1nc2cc3c(cc2s1)OCO3,6.9%,-10.0%,-9.4,26.1%,-53.8*,-12.2%
Cc1ccc(CN(CC(=O)N/N=C/c2ccccc2[N+](=O)[O-])S(=O)(=O)c2ccc(C)cc2)cc1,7.8%,?,3.1,-20.6%,-8.2,?
CCc1nc2c(OCCOc3ccc(F)cc3)cccn2c1N(C)C(=O)C(C)C,nt,?,nt,nt,-7.6,16.4µM*
CCC(CO)Oc1cc(NCc2cccc(OC)c2)c2ncn(C(C)C)c2c1 (centres undefined),7.4%,20.6µM*,10.7,?,-4.0,?
COc1cccc(-c2csc(N3CCN(C(=S)Nc4ccc(Cl)cc4)CC3)n2)c1,7.8%,?,-1.9,?,-81.7*,?
O=C(Nc1ccccc1)c1cccc2c(Br)cccc12,0.1%,-2.0%,23.8,13.7%,22.8,-27.0%
CSc1cccc(NS(=O)(=O)c2cc(Br)cnc2N)c1,1.1%,11.3%,-16.5,2.7%,-2.9,-5.4%
CCCn1c(N2CCN(C(=O)Nc3ccc(Cl)cc3)CC2)nc2ccccc21,0.0%,?,15.4,?,?,23.1µM*
O=c1[nH]c2ccccc2nc1/C=C(\O)C(F)F,-5.3%,-8.6%,6.7,19.6%,4.3,-12.0%
COc1ccc2cc(CCNC(=O)c3cccc([N+](=O)[O-])c3)c(=O)[nH]c2c1,5.8%,23.1µM*,-6.7,?,-0.4,?
N/C(=N\c1nc(C(F)(F)F)cc(=O)[nH]1)Nc1ccc(Cl)cc1,0.6%,nt,nt,-0.5%,nt,nt
CC(=O)N1CCN(c2ccc(NCc3ccc(C)cc3)cc2)CC1,5.2%,-21.1%,5.9,?,14.7,-8.5%
SMILES,TDP1 inh,DT40 TDP1 CPT,Giardia killer,ELG1 repair inh,IL-1B inflam inh,TDP1 cell noCPT
CCOC(=O)c1sc2nccc(N(C)C)c2c1N=CNOCc1c(F)cccc1Cl,nt,?,9.6,16.4µM*,-3.2,23.1µM*
Cc1nc(-c2cccnc2)sc1C(=O)Nc1ccc(C(F)(F)F)cc1,4.2%,?,-0.8,?,-24.0,?
O=C(NNc1cc(C(F)(F)F)nc2ccccc12)Nc1cccc(Cl)c1,nt,?,-18.6,?,-88.5*,16.4µM*
CCOc1ccc(NC(=O)c2cc(S(=O)(=O)N3CCOCC3)ccc2F)cc1,5.2%,-5.5%,nt,nt,nt,?
COc1ccc(Cl)cc1NC(=O)CN(C)S(=O)(=O)c1ccc2c(c1)CCCN2C(C)=O,6.6%,13µM*,nt,nt,nt,8.2µM*
C[N+](C)(C)CC(=O)N/N=C/c1c2ccccc2cc2ccccc12,-0.2%,2.0%,8.1,8.8%,-9.4,-4.7%
CC1(C)CC(c2nc(-c3ccc([N+](=O)[O-])cc3)cs2)CCO1 (centres undefined),2.3%,?,5.1,?,-7.8,?
O=C(NCc1nnc(-c2cc3ccccc3[nH]2)o1)c1ccccc1,-2.4%,nt,nt,nt,nt,nt
Cc1snc(S(=O)(=O)Cc2ccccc2Cl)c1C#N,-2.9%,6.9%,-0.1,-3.0%,-7.9,-15.5%
CCN(CC)S(=O)(=O)c1cc(OC)ccc1N=Nc1ccc(O)c2ncccc12,nt,7.31µM*,-5.4,?,34.1,?
CN(CC(=O)Nc1cccc(F)c1)C(=O)c1ccc(-n2cncn2)c([N+](=O)[O-])c1,nt,-15.8%,-12.2,3.1%,22.1,-23.8%
O=C(Nc1cccc(-c2cn3cccnc3n2)c1)c1cc(Br)ccc1Cl,1.1%,-21.1%,nt,nt,nt,?
COC(=O)[C@@]1(Cc2ccc(OC)cc2)[C@H]2c3cc(C(=O)N(C)C)n(CCc4c[nH]c5ccc(O)cc45)c3C[C@H]2CN1C(=O)c1ccccc1,7.5%,nt,nt,nt,nt,nt
CS(=O)(=O)c1nc(-c2ccccc2)cc(C(F)(F)F)n1,2.4%,1.03µM*,-11.4,?,-96.2*,1.16µM*
CCCCOCCCNC(=O)C[C@@H]1C[C@@]2(C(=O)OC)CC(C)(C)CC=C2N(Cc2ccco2)C1=O,nt,20.6µM*,nt,nt,-2.1,23.1µM*
CCCOc1cccc(NC(=O)c2c(-c3ccccc3Cl)noc2C)c1,-8.5%,9.2µM*,nt,nt,nt,8.2µM*
O=C(c1cc(COc2ccc(F)cc2Cl)on1)N1CCCC(c2ccccc2)C1 (centres undefined),9.0%,?,17.4,-19.8%,-63.8*,?
CCOc1ccc(-c2cn3c(n2)sc2cc(C(=O)NCCCN4CCCCCC4)ccc23)cc1,2.6%,5.8µM*,nt,nt,nt,6.51µM*
